Inconclusive results are not listed. Calls of active or inactive are those of the source. Unless noted, the call rests on the fitted dose curve; in most records, active means well fitted curve in the direction sought with a large enough effect in the repeat runs; inconclusive means weak or mixed curves; inactive means no such curve, though single readings can be large; an effect the other way counts as inactive or inconclusive.
Tests used:
[1] = qHTS assay to test for compound auto fluorescence at 535 nm (green) in HEK293 cells (AID 720680)
[2] = qHTS assay to test for compound auto fluorescence at 535 nm (green) in HEK293 cell free culture (AID 720682)
Method in brief: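 Using fluorescein as calibrant, autofluorescence was quantified at 485/535 nm in cell-free DMEM containing 10% FBS after pintool addition of compound or vehicle.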

[3] = qHTS assay to test for compound auto fluorescence at 590 nm (red) in HEK293 cell free culture (AID 720683)
Method in brief: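 Red-channel autofluorescence of compounds in culture medium (DMEM, 10% FBS), no cells, measured at 540/590 nm. Rose Bengal sodium is the reference fluorophore for equivalence.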

[4] = qHTS assay to test for compound auto fluorescence at 590 nm (red) in HepG2 cell free culture (AID 720684)
Method in brief: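 No cells present: MEM + 10% FBS only. Compound pinned in, red label read (540/590 nm). Activity = fluorescence equivalent to Rose Bengal sodium.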

[5] = qHTS assay to test for compound auto fluorescence at 535 nm (green) in HepG2 cell free culture (AID 720686)
[6] = qHTS assay to identify small molecule antagonists of the glucocorticoid receptor (GR) signaling pathway - cell viability counter screen (AID 720693); further: nearly all actives have a fitted effect of over 55% in size
[7] = qHTS assay for identifying genotoxic compounds that show differential cytotoxicity against isogenic chicken DT40 cell lines with known DNA damage response pathways - wild type cell line (AID 743012); further: nearly all actives have a fitted effect of over 60% in size; further: potency means the concentration at half of the fitted maximal effect
Method in brief: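 300 wt DT40 cells/well; cpd (DMSO) pintool-transferred after ~0.5 h at 37 C/5% CO2; 40 h incubation; CellTiter-Glo added, 30 min RT; luminescence read.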

[8] = qHTS assay for identifying genotoxic compounds that show differential cytotoxicity against isogenic chicken DT40 cell lines with known DNA damage response pathways - Rev3 mutant cell line (AID 743014); further: nearly all actives have a fitted effect of over 55% in size; further: potency means the concentration at half of the fitted maximal effect
[9] = qHTS assay for identifying genotoxic compounds that show differential cytotoxicity against isogenic chicken DT40 cell lines with known DNA damage response pathways - Rad54/Ku70 mutant cell line (AID 743015); further: nearly all actives have a fitted effect of over 60% in size; further: potency means the concentration at half of the fitted maximal effect
[10] = qHTS assay to identify small molecule antagonists of the androgen receptor (AR) signaling pathway - cell viability counter screen (AID 743033; further: nearly all actives have a fitted effect of over 45% in size)
[11] = qHTS assay to identify small molecule antagonists of the androgen receptor (AR) signaling pathway using the MDA cell line - cell viability counter screen (AID 743041; further: nearly all actives have a fitted effect of over 45% in size; further: potency means the concentration at half of the fitted maximal effect)
Method in brief: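 Using the breast carcinoma line MDA-kb2 AR-luc, test chemicals were co-incubated with R1881 for 16 h; CellTiter-Fluor reagent, added at 15.5 h, provided a fluorescence measure of live cells.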

[12] = qHTS assay to test for compound auto fluorescence at 460 nm (blue) in HEK293 cell free culture (AID 720681)
Method in brief: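 Blue fluorescence (Ex 405/Em 460 nm, triamterene-equivalent) was read immediately after pin transfer of compound or DMSO into medium (DMEM, 10% FBS) without cells.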

[13] = qHTS assay to test for compound auto fluorescence at 460 nm (blue) in HepG2 cell free culture (AID 720685)
Method in brief: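 Cell-free plates of MEM plus 10% FBS received 23 nL compound or DMSO vehicle; blue-channel (405/460 nm) intensity scored against triamterene as reference fluorophore.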

[14] = qHTS assay to test for compound auto fluorescence at 460 nm (blue) in HepG2 cells (AID 720687)
Method in brief: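 Blue-channel autofluorescence (Ex/Em 405/460 nm, triamterene-equivalent) was measured after 1 hr compound exposure at 37 C, 5% CO2. Cells were HepG2, plated overnight at 37 C in MEM plus 10% FBS.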

[15] = biological target: Glucocorticoid receptor (Homo sapiens) (UniProt P04150); experiment: qHTS assay to identify small molecule agonists of the glucocorticoid receptor (GR) signaling pathway (AID 720691; active means well fitted activation curve with a large enough effect in the signal ratio in the repeat runs, not every such curve was filed as active; the % refers to the signal ratio); details: GR-bla HeLa, beta-lactamase reporter ratio, 18 h; activation: at 62.4 µM (top of the series)
Method in brief: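 A HeLa cervical cancer line expressing GR and a glucocorticoid response element-driven beta-lactamase gene is treated with compounds for 18 h; LiveBLAzer B/G FRET substrate is then applied and fluorescence read.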

[16] = biological target: Glucocorticoid receptor (Homo sapiens) (UniProt P04150); experiment: qHTS assay to identify small molecule antagonists of the glucocorticoid receptor (GR) signaling pathway (AID 720692; active means well fitted inhibition curve with a large enough effect in the signal ratio in the repeat runs, not every such curve was filed as active; the % refers to the signal ratio; further: potency means the concentration at half of the fitted maximal effect)
Method in brief: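 GRE-bla HeLa line, dex-stimulated (5 nM final). Compound exposure 18 h, 37 C. Beta-lactamase FRET read after 2 h RT substrate.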

[17] = biological target: Androgen receptor (Homo sapiens) (UniProt P10275); experiment: qHTS assay to identify small molecule antagonists of the androgen receptor (AR) signaling pathway (AID 743035; active means well fitted inhibition curve with a large enough effect in the signal ratio in the repeat runs, not every such curve was filed as active; the % refers to the signal ratio; further: potency means the concentration at half of the fitted maximal effect)
Method in brief: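 In this cell-based reporter screen, compounds were tested in concentration series against R1881-activated HEK293 cells expressing beta-lactamase under UAS control; after 16 h at 37C, FRET substrate was added and fluorescence read 2 h later.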

[18] = biological target: Androgen receptor (Homo sapiens) (UniProt P10275); experiment: qHTS assay to identify small molecule agonists of the androgen receptor (AR) signaling pathway using the MDA cell line (AID 743040; further: nearly all actives have a fitted effect of over 20% in size)
Method in brief: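 Stable MMTV-luciferase reporter in MDA-kb2 cells; note the promoter carries GR as well as AR response elements. 16 h compound treatment, 37C, 0% CO2; ONE-Glo luminescence endpoint.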

[19] = biological target: Androgen receptor (Homo sapiens) (UniProt P10275); experiment: qHTS assay to identify small molecule antagonists of the androgen receptor (AR) signaling pathway using the MDA cell line (AID 743042; further: nearly all actives have a fitted effect of over 55% in size; further: potency means the concentration at half of the fitted maximal effect)
Method in brief: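 Antagonist mode: compounds plus R1881 agonist added to MDA-kb2 AR-luc cells, incubated 16 h at 37C. Luciferase reporter luminescence quantified, with multiplexed CellTiter-Fluor readout for cell viability.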

[20] = biological target: Androgen receptor (Homo sapiens) (UniProt P10275); experiment: qHTS assay to identify small molecule agonists of the androgen receptor (AR) signaling pathway (AID 743036; active means well fitted activation curve with a large enough effect in the signal ratio in the repeat runs, with a control signal flat, not every such curve was filed as active; the % refers to the signal ratio)
Method in brief: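 In this Tox21 qHTS, 2,000 HEK293 AR-bla cells per well were incubated with compounds for 16 h at 37C and 5% CO2. Fluorescence intensity was recorded 2 h after adding LiveBLAzer B/G FRET substrate at room temperature.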

Measured: Potency

Chain of Glucocorticoid receptor (Homo sapiens) (P04150 whole entry, looked up): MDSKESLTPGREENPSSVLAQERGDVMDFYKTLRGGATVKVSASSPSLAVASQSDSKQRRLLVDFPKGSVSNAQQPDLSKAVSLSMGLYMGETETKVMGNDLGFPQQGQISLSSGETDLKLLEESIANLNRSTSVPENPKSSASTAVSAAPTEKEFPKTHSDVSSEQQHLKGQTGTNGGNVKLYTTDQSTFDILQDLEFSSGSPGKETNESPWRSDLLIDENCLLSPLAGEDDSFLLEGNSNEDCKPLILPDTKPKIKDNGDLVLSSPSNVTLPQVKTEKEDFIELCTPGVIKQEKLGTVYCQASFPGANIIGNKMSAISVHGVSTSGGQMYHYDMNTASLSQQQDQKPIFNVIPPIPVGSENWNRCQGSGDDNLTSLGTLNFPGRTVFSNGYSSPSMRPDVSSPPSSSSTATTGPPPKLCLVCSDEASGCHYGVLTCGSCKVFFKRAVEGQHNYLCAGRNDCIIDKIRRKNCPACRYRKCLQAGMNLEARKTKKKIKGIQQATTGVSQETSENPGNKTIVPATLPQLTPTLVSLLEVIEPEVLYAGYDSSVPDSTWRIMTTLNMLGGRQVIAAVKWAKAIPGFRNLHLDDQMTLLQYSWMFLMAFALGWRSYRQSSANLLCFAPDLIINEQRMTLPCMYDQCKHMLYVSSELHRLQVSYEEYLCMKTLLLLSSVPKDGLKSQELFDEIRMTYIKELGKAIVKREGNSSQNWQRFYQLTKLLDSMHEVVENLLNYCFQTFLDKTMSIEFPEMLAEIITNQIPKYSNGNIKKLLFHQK
Chain of Androgen receptor (Homo sapiens) (P10275 whole entry, looked up): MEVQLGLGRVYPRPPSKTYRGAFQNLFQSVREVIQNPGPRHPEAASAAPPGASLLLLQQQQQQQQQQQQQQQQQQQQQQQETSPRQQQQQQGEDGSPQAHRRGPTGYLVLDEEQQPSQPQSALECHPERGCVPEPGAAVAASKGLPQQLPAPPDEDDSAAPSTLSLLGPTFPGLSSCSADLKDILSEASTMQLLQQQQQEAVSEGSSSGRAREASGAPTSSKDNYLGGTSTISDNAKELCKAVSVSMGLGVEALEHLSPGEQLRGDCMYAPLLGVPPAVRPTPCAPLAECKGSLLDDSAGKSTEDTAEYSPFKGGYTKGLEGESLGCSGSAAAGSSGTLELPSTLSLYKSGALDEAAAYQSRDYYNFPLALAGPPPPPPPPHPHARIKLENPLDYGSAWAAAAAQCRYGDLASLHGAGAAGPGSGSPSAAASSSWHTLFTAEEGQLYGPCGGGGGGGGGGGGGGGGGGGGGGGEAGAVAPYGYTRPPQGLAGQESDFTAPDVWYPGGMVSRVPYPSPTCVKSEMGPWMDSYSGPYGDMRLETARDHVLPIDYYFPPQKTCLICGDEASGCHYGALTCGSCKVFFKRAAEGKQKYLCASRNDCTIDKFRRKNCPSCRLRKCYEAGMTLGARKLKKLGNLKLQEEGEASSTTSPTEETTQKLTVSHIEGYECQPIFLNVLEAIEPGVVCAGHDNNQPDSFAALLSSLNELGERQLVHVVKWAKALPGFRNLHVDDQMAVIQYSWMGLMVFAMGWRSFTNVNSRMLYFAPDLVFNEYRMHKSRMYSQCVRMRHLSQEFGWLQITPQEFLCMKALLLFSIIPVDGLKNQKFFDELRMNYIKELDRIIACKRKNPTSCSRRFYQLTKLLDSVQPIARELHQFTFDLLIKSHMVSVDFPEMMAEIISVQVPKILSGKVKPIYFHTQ

[C-]1=CC=CC1.[Cl][Zr+2][Cl].c1cc[cH-]c1
inactive: [1] | [2] | [3] | [4] | [5] | [6] | [7] | [8] | [9] | [10] | [11]

CSC1=N[C@@](C)(c2ccccc2)C(=O)N1Nc1ccccc1
inactive: [1] | [12] | [2] | [3] | [4] | [13] | [14] | [15] | [6]
active: [7] 1.54 µM | [9] 1.54 µM | [11] 48.6 µM

CCC(C)c1cccc(C(C)CC)c1O (stereo unspecified)
inactive: [12] | [2] | [3] | [4] | [13] | [5] | [14] | [6] | [10] | [11]

COC(=O)C(C)N(C(=O)c1ccco1)c1c(C)cccc1C (stereo unspecified)
inactive: [12] | [2] | [3] | [4] | [13] | [15] | [16] | [6] | [10]

CN1CCc2cc(Cl)c(O)cc2[C@H]2c3ccccc3CC[C@@H]21
inactive: [12] | [2] | [3] | [4] | [13] | [5] | [14] | [15] | [10] | [11]

CCC(OC(C)=O)C(CC(C)NC)(c1ccccc1)c1ccccc1 (stereo unspecified)
inactive: [12] | [2] | [3] | [4] | [13] | [14] | [6] | [10] | [18]
active: [7] 7.76 µM | [8] 15.5 µM | [9] 15.5 µM | [17] 49.4 µM | [11] 27.5 µM | [19] 21.9 µM

c1cc[n+]2c(c1)-c1cccc[n+]1CC2
active: [7] 3.35 µM | [8] 3.35 µM | [9] 2.37 µM
inactive: [12] | [2] | [3] | [4] | [13] | [5] | [15] | [16] | [6] | [11]

CC(=O)[O-].CC(=O)[O-].[Co+2]
inactive: [12] | [2] | [3] | [4] | [13] | [5] | [6] | [7] | [8] | [9] | [10] | [11]

N#Cc1ccc(N(CC(N)=O)CC(F)(F)F)cc1C(F)(F)F
inactive: [12] | [2] | [3] | [4] | [13] | [5] | [14] | [6] | [10] | [11]

CC1CCCC1
inactive: [15] | [7] | [8] | [9] | [10] | [11]

CC(=O)C(Cl)C(=O)N(C)C (stereo unspecified)
inactive: [12] | [2] | [3] | [4] | [13] | [5] | [6] | [10] | [11]
active: [8] 24.3 µM | [9] 61.1 µM

CC(=O)[O-].CC(=O)[O-].CC(=O)[O-].[Cr+3]
inactive: [12] | [2] | [3] | [4] | [13] | [5] | [6] | [10] | [11]
active: [8] 60.9 µM | [9] 19.3 µM

COc1ccc2[nH]cc(CCN(C(C)C)C(C)C)c2c1
inactive: [12] | [2] | [3] | [4] | [13] | [5] | [14] | [15] | [6] | [10] | [11]

CN
inactive: [12] | [2] | [3] | [4] | [13] | [15] | [16] | [6] | [7] | [8] | [9] | [10]

CCNS(=O)(=O)C(F)(F)C(F)(F)C(F)(F)C(F)(F)C(F)(F)C(F)(F)C(F)(F)C(F)(F)F
inactive: [12] | [2] | [3] | [4] | [13] | [5] | [14] | [6] | [10] | [20] | [18] | [11] | [19]

OCC(Br)CBr (stereo unspecified)
inactive: [12] | [2] | [3] | [4] | [13] | [5] | [14] | [15] | [6] | [7] | [9] | [10]

Oc1ccc(Cl)c(Cl)c1
inactive: [12] | [2] | [3] | [4] | [13] | [5] | [14] | [6] | [7] | [8] | [9] | [10] | [11]

C1=CCC=C1
inactive: [2] | [3] | [4] | [5] | [6] | [7] | [8] | [9] | [10] | [11]

Cc1cnc2c(C(=O)O)c(Cl)ccc2c1
inactive: [12] | [2] | [3] | [4] | [13] | [14] | [15] | [16] | [6] | [7] | [8] | [9] | [10] | [11]

O=C(Cl)c1ccccc1F
inactive: [12] | [2] | [3] | [4] | [13] | [14] | [6] | [7] | [9] | [10] | [11]

Cc1ccccc1OP(=O)(Oc1ccccc1C)Oc1ccccc1C
active: [16] 27.6 µM | [8] 54.7 µM | [9] 30.8 µM
inactive: [12] | [2] | [3] | [4] | [13] | [5] | [15] | [6] | [10] | [18] | [11] | [19]
